The text below walks through data of ChEMBL document CHEMBL1961873, “Compounds: GSK PKIS; Assays: Nanosyn kinase panel” (2012).

In test [1] the target is Mitogen-activated protein kinase 3 (Homo sapiens) (UniProt P27361). To be noted: at 1 µM.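 Note: values are mean percent inhibition of MAPK3.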
Test [2] deals with SRSF protein kinase 3 (Homo sapiens) (UniProt Q9UPE1). The settings on record: at 0.1 µM.
Test [3] has the same target. To be noted: at 1 µM.
For test [4], the target named is Mitogen-activated protein kinase 14 (Homo sapiens) (UniProt Q16539). The settings on record: at 0.1 µM.
Mitogen-activated protein kinase 14 (Homo sapiens), sequence (Q16539 whole entry): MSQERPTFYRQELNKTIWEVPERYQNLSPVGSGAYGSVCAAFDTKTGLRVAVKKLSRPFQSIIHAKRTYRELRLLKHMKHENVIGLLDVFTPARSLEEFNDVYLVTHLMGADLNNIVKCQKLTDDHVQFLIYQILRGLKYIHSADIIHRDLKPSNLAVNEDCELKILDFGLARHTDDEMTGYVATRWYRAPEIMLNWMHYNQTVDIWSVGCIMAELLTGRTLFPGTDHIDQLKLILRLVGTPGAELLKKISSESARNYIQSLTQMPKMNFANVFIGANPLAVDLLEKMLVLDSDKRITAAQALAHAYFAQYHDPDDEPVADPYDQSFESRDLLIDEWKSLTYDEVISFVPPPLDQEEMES
Test [5] has the same target. To be noted: at 1 µM.
Test [6] concerns the target Mitogen-activated protein kinase 11 (Homo sapiens) (UniProt Q15759). The settings on record: at 0.1 µM.
Test [7] has the same target. To be noted: at 1 µM.
Test [8] has as its target T1, Mitogen-activated protein kinase 13 (Homo sapiens) (UniProt O15264).
T1 sequence (whole entry): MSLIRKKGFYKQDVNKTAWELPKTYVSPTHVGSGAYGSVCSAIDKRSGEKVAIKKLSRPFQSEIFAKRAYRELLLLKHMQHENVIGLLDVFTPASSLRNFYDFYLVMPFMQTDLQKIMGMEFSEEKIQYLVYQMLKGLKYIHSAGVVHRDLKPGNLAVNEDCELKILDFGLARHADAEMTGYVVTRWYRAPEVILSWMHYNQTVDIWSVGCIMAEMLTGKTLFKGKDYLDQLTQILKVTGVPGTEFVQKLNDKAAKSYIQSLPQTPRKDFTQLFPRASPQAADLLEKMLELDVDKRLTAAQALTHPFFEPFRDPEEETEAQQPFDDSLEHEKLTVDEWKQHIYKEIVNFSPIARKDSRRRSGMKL
The settings on record: at 0.1 µM.

In test [9] the target is T1, Mitogen-activated protein kinase 13 (Homo sapiens). The settings on record: at 1 µM.
The target of test [10] is T2, Mitogen-activated protein kinase 12 (Homo sapiens) (UniProt P53778).
T2 sequence (whole entry): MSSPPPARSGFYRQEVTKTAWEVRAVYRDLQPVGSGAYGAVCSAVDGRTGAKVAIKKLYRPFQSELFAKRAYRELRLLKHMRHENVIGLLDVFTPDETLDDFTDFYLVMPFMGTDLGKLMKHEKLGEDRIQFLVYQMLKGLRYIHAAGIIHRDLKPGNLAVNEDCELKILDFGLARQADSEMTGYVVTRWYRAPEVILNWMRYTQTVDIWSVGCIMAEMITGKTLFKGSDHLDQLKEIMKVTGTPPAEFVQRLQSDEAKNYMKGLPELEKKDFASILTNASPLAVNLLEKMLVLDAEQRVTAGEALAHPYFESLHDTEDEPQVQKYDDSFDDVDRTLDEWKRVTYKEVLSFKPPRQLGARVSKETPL
The settings on record: at 0.1 µM.

The target of test [11] is T2, Mitogen-activated protein kinase 12 (Homo sapiens). The settings on record: at 1 µM.
The target in test [12] is SRSF protein kinase 1 (Homo sapiens) (UniProt Q96SB4). To be noted: at 0.1 µM.
SRSF protein kinase 1 (Homo sapiens), sequence (Q96SB4 whole entry): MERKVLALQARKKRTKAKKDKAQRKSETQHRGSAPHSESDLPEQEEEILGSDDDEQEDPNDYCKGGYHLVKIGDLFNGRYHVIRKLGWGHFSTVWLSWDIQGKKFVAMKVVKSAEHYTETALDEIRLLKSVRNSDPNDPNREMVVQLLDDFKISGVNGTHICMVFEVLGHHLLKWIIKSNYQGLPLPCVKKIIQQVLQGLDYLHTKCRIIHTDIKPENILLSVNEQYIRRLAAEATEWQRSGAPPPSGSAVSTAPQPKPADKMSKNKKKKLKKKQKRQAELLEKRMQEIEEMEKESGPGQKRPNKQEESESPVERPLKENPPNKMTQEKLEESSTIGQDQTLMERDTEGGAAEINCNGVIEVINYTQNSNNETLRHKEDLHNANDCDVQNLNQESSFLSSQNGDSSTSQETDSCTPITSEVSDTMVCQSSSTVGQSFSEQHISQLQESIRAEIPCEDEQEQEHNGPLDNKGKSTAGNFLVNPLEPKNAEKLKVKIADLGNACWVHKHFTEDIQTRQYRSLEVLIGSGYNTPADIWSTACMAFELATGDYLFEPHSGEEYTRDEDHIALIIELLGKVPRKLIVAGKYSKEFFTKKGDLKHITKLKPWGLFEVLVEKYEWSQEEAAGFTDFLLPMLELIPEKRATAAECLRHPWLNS
Test [13] has the same target. To be noted: at 1 µM.
Test [14] deals with Phosphatidylinositol 4,5-bisphosphate 3-kinase catalytic subunit alpha isoform (Homo sapiens) (UniProt P42336). The settings on record: at 0.1 µM.
Phosphatidylinositol 4,5-bisphosphate 3-kinase catalytic subunit alpha isoform (Homo sapiens), sequence (P42336 whole entry, canonical isoform): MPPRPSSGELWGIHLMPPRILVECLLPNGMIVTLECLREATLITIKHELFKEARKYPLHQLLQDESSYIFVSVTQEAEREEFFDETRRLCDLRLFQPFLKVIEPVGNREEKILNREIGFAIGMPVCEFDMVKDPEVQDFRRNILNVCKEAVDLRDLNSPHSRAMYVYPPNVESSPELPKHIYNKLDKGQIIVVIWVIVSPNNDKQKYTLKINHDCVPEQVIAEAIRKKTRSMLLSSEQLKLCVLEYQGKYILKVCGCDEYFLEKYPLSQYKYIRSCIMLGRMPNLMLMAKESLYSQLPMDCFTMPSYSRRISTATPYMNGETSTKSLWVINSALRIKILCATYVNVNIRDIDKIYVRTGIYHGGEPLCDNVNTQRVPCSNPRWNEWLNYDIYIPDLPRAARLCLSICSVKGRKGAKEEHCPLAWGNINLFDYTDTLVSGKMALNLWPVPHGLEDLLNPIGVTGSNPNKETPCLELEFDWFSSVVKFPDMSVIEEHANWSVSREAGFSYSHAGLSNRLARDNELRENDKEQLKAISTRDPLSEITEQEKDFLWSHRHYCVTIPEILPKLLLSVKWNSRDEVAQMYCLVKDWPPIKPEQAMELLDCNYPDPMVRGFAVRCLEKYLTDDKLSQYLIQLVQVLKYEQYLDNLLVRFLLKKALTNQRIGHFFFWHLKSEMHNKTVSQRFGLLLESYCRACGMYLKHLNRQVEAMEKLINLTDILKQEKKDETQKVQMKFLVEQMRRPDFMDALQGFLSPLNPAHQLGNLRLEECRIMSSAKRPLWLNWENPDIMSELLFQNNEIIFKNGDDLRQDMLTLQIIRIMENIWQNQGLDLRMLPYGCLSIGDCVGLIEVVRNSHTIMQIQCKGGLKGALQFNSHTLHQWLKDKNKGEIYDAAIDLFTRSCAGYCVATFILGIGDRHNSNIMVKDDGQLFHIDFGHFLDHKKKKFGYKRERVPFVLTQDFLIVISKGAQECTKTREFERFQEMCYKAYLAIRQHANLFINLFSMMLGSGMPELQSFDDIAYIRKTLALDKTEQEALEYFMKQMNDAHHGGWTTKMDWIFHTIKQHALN
The target is the same in test [15]. The settings on record: at 1 µM.
The target of test [16] is T3, Phosphatidylinositol 4,5-bisphosphate 3-kinase catalytic subunit delta isoform (Homo sapiens) (UniProt O00329).
T3 sequence (whole entry): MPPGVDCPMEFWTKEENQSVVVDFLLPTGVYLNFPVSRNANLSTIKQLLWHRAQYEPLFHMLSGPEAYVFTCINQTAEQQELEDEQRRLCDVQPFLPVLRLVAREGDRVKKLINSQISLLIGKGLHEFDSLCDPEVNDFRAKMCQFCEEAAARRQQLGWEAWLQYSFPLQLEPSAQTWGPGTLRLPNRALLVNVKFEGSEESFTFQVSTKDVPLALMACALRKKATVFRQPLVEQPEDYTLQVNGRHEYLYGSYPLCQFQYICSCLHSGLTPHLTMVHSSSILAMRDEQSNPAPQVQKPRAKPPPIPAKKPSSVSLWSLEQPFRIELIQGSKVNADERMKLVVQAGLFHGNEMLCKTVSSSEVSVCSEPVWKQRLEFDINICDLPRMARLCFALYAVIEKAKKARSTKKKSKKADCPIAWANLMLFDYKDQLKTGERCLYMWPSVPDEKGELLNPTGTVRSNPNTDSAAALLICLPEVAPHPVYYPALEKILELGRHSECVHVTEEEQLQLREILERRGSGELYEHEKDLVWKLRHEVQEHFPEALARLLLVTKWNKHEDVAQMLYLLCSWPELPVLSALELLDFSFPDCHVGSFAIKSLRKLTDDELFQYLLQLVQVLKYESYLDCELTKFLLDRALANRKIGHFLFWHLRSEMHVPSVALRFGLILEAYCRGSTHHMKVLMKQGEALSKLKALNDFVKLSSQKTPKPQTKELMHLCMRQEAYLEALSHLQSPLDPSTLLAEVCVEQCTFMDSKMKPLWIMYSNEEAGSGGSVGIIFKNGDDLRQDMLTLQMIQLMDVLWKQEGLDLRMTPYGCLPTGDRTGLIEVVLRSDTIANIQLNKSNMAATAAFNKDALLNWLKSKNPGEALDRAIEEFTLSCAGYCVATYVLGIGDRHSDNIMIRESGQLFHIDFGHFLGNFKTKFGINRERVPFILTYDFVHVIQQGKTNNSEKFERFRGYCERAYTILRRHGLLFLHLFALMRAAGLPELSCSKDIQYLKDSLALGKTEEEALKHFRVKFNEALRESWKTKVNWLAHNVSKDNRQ
The settings on record: at 0.1 µM.

Test [17] concerns the target T3, Phosphatidylinositol 4,5-bisphosphate 3-kinase catalytic subunit delta isoform (Homo sapiens). The settings on record: at 1 µM.
Test [18] deals with Phosphatidylinositol 4-kinase beta (Homo sapiens) (UniProt Q9UBF8). The settings on record: at 0.1 µM.
Phosphatidylinositol 4-kinase beta (Homo sapiens), sequence (Q9UBF8 2-816 limits assumed): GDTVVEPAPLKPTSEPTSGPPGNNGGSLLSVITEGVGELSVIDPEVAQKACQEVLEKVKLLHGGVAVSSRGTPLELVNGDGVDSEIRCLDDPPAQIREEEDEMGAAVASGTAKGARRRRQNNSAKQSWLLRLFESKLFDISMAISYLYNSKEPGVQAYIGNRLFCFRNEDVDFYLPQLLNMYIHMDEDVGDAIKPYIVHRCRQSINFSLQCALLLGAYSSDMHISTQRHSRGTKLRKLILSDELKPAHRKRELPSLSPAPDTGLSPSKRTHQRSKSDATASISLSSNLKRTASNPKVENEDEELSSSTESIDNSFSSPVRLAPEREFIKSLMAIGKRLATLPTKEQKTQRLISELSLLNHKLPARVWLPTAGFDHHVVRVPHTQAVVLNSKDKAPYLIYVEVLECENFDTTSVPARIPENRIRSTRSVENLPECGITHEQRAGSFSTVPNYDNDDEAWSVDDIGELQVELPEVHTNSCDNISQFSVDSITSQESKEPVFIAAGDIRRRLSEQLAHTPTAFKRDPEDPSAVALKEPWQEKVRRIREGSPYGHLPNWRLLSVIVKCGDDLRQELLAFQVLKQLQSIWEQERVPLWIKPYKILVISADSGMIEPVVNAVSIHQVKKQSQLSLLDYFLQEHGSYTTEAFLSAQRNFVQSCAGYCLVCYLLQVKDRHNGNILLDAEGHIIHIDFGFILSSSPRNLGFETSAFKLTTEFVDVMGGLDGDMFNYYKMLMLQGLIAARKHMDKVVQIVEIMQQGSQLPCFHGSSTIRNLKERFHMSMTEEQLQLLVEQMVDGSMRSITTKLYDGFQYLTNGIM
Test [19] shares this target. To be noted: at 1 µM.
Test [20] has as its target Sphingosine kinase 1 (Homo sapiens) (UniProt Q9NYA1). The settings on record: at 0.1 µM.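 Note: mean percent inhibition of SPHK1 activity, measured within the GSK PKIS screening panel.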

Mitogen-activated protein kinase 11 (Homo sapiens), sequence (Q15759 whole entry): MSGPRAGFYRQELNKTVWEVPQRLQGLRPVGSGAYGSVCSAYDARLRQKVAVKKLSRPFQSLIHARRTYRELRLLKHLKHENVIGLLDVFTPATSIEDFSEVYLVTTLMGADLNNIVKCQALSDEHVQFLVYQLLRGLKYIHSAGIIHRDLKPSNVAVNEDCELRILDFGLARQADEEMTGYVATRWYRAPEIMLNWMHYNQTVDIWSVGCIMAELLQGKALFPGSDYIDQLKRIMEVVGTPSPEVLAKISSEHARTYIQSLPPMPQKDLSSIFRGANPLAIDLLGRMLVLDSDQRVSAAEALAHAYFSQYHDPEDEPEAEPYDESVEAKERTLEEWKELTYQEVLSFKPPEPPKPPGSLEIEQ
SRSF protein kinase 3 (Homo sapiens), sequence (Q9UPE1 whole entry): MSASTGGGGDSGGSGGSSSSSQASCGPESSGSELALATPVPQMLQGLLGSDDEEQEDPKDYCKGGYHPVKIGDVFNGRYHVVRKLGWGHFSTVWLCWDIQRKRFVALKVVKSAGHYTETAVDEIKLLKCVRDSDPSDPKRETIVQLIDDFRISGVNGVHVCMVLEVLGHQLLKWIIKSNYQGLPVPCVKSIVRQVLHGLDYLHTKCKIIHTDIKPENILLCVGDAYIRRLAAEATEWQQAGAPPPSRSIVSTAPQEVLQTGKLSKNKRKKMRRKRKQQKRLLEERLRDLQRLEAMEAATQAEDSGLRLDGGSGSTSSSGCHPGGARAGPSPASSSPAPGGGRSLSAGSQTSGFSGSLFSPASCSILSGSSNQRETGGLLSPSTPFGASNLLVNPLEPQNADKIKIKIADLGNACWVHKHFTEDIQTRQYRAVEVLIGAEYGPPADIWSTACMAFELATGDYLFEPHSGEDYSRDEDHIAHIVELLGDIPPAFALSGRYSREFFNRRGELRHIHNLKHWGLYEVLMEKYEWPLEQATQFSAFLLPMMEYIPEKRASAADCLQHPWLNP
Mitogen-activated protein kinase 3 (Homo sapiens), sequence (P27361 whole entry): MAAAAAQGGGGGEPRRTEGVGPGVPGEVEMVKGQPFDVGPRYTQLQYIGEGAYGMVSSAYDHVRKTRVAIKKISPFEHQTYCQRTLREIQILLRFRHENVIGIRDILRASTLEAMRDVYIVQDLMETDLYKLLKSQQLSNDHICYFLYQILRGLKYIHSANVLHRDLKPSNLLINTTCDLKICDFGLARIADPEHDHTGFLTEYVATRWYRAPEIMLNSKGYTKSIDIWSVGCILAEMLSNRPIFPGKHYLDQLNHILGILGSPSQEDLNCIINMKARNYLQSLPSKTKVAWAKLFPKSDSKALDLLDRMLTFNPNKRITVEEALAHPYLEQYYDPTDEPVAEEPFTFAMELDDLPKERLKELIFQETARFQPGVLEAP
Sphingosine kinase 1 (Homo sapiens), sequence (Q9NYA1 whole entry): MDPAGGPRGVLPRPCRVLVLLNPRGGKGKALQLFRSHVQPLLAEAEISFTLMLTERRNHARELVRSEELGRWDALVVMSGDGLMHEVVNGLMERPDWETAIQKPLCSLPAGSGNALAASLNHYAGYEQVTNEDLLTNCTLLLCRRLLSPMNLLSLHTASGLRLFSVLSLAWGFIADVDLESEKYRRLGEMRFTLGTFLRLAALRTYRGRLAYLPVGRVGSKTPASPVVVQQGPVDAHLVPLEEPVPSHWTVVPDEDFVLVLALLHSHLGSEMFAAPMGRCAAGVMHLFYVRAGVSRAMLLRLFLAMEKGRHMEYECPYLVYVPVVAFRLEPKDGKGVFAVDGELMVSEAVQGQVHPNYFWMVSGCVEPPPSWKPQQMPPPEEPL

On to `COc1cc(Nc2nccc(-c3cnn4ncccc34)n2)cc(OC)c1`, for which the inhibition (usually the change of the read-out against control, counted positive when it falls) in [1] is 9.37%; in test [2], -0.86%; in [3], -1.27%; in test [4], 2.59%; in test [5] it was 10.3%; in [6], 2.14%. Besides, the inhibition is 10.7% in [7]; 1.49% in [8]; 12.1% in test [9]; 1.04% in test [10]; 5.11% in [11]; -0.28% in test [12]. In addition, the inhibition is 4.85% in test [13]; 2.19% in [14]; 20.5% in test [15]; 6.1% in test [16]; 35% in [17]; -0.41% in test [18]. Moreover, the figures for the inhibition in [19] and in [20] were 14.9% and 0%, respectively.
As to `COc1ccc(-c2nn3ncccc3c2-c2ccnc(Nc3cccc(C(F)(F)F)c3)n2)cc1`, the inhibition in [1] is 1.1%; in test [2], -2.11%; in [3], -1.47%; in [4], 15%; in test [5], 57.8%; in test [6], 7.58%. Further, the inhibition in [7] was 24.7%; in test [8], 2.68%; in test [9] it was 1.86%; in [10], 2.04%; in [11] it was 2.35%; in [12] it was -2.17%. Further, the inhibition in test [13] is -1.48%; in test [14], 2.28%; in test [15] it was 2.8%; in test [16], -0.05%; in test [17], 2.34%; in test [18] it was 4.99%. The inhibition in test [19] is -1.04%; in test [20], 0.03%.
In the case of `Nc1nccc(-c2c(-c3ccc(F)cc3)ncn2CCCN2CCOCC2)n1`, the inhibition in [1] was 5.63%; in test [2], -3.36%; in test [3], -1.79%; in test [4] it was 21.2%; in test [5], 64.9%; in [6], 6.8%. The inhibition in test [7] was 20.2%; in test [8], 2.28%; in test [9] it was 5.09%; in test [10], 1.09%; in test [11], 3.58%; in test [12], -1.35%. Besides, the inhibition in test [13] was -2.36%; in test [14], 3.59%; in [15], 3.13%; in [16], 0.42%; in [17], 3.48%; in test [18], -8.25%. Moreover, the inhibition in test [19] was -2.19%; in test [20], 2.43%.
As to `NS(=O)(=O)c1ccc(-c2cc3ccncc3cc2OCc2ccccc2)cc1`, the inhibition was 3.1% in test [1]; -2.09% in test [2]; 3.53% in test [3]; 7.07% in [4]; 8.35% in [5]; 2.71% in test [6]. The inhibition in test [7] was 6.57%; in [8], 5.51%; in test [9], 3.8%; in test [10] it was -0.17%; in [11], 2.36%; in [12] it was -1.87%. For the same compound, the inhibition was 0.04% in [13]; 3.71% in test [14]; 4.7% in [15]; 1.97% in test [16]; 2.98% in test [17]; 3.31% in test [18]. Besides, the inhibition in test [19] came to 0.15%; in [20], 1.82%.
In the case of `CN(C)CCCn1c(-c2nonc2N)nc2cnccc21`, the inhibition in test [1] is 2.88%; in test [2], -1.86%; in test [3], -1.05%; in [4], 5.93%; in [5], 12.9%; in test [6] it was 3.87%. Also, the inhibition in [7] is 8.3%; in [8], 1.23%; in [9], 4.99%; in test [10] it was 3.33%; in test [11], 3.42%; in test [12] it was -2.65%. The inhibition is -4.44% in test [13]; 2.84% in test [14]; 5.05% in test [15]; 1.95% in test [16]; 4.09% in test [17]; 0.95% in test [18]. Also, the figures for the inhibition in test [19] and in test [20] were 3.34% and 2.52%, respectively.
As for `COC(=O)Nc1nc2cc(Oc3ccc(NC(=O)Nc4cccc(Br)c4)cc3)ccc2[nH]1`, the inhibition is 3.83% in [1]; -0.78% in [2]; 1.64% in [3]; 7.25% in test [4]; 17.1% in [5]; 7.96% in [6]. Further, the inhibition in test [7] was 17%; in test [8] it was 2.44%; in test [9] it was 0.89%; in test [10], 2.07%; in test [11] it was 1.52%; in test [12] it was -2.5%. The inhibition was -2.45% in test [13]; 0.99% in test [14]; 8.57% in test [15]; 1.03% in test [16]; 7.1% in [17]; 0.03% in test [18]. Moreover, the inhibition in test [19] was -5.6%; in [20] it was -1.27%.
